Assay outcomes as filed in PubChem BioAssay.
NTR1 agonist = NTR1 (human) agonism; NTR1-U2OS beta-arrestin-GFP spot imaging, agonist mode; activation, % at 20 µM; 0.17% of 330,000 active;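 active = activation at or above 40% of the spot to cytoplasm intensity ratio, with at least 20 cells analyzed; inconclusive = wells under 20 cells, flagged as cytotoxic or low count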;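 note: 0% = DMSO without peptide and 100% = 100 nM NTR1 peptide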
Target sequence (P30989 whole entry, looked up): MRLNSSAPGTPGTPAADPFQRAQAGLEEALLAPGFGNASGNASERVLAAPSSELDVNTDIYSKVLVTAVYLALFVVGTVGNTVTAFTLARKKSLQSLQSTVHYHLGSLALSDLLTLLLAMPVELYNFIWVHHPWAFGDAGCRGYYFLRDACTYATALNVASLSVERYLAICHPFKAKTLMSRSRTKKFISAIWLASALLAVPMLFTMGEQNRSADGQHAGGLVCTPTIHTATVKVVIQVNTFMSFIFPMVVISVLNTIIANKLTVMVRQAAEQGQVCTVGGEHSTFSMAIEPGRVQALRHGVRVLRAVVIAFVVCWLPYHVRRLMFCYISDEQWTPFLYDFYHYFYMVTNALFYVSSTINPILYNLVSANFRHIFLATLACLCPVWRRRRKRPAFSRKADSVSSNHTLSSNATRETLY
A1 inh = inhibitors of the anti-apoptotic protein A1, read as caspase activation; 0.066% of 330,000 active; caspase activation, % (concentration not given with the values); MEF A1-2A-BIM cells, Caspase-Glo 3/7 luminescence, 3 h; percent of clofoctol response, vehicle zero;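 active = over half of replicate activation scores above 10%, or exactly half above 10 with the replicate mean above 10; inconclusive = replicate mean below 10 yet half the replicates above 10; inactive = over half of replicates below 10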
VLA-4 inh = inhibition in a human VLA-4 binding assay; P13612; VLA-4 expressing cells, ligand binding flow cytometry; inhibition, % (about 7 µM as worked out from the volumes in the protocol); 0.2% of 330,000 active; AID 2557; in the data active = inhibition above about 50%
B2AR ag = agonists of human beta-2 adrenergic receptor inducing internalization | AID 504454 | response, % (test concentration not listed) | 0.43% of 340,000 active | Am2.2-beta2AR cells, FAP receptor internalization, flow cytometry;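 active = response above a set limit, near 3 SD of response in nonfluorescent compounds, cut at about 42% in these data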
GRK2 aptamer HTS = human GRK2 inhibition via aptamer displacement; inhibition of aptamer binding, % at 10 µM; 0.59% of 330,000 active; P25098; AID 488847; bead flow cytometry, FAM-aptamer displacement from GRK2;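 active = inhibition of aptamer binding above 40%, roughly 3 SD of noise, on plates passing a quality check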;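 note: median bead fluorescence of bound FAM aptamer so fluorescent compounds give negative values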
GRK2 inh confirm = confirmation of human GRK2 inhibitors displacing RNA aptamer. shares compounds with GRK2 aptamer HTS. bead-bound GRK2, FAM-aptamer displacement, flow cytometry. aptamer displacement, % at 10 µM. 4% of 2,000 active. AID 504451;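 active = aptamer displacement above 40%, near three times the noise of non-fluorescent compounds, on plates passing quality checks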;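 note: negative values mostly reflect intrinsic compound fluorescence rather than true enhancement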
Aptamer quench 1 = quenches fluorescent RNA aptamer, GRK2 hit artifact; fluorescence change (kMESF span), kMESF (test concentration not listed); AID 504521; 110 tested, under 10 active; Fluorescent RNA aptamer beads, quenching, flow cytometry; hits give high values; shares compounds with GRK2 aptamer HTS;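 active = compounds whose bead fluorescence drops by more than 37 kMESF across the dose range, marking them as dye quenchers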
Aptamer quench SP = aptamer fluorescence quenching in GRK2 counter-screen; shares compounds with GRK2 aptamer HTS; Carboxyfluorescein RNA aptamer on beads, flow cytometry quenching; hits give low values; fluorescence response (% of DMSO), % at 10 µM; 2,000 tested, under 10 active;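 active = compounds that quench the bead-bound fluorescent RNA probe, cutting fluorescence to under half of the solvent control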;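 note: counterscreen run without GRK2 so only probe quenching by compound is measured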
The depositor's hits bear a star; i = inactive; ? = inconclusive; nt = no result given. This is a sample that favours compounds with a hit; in the whole collection about 1.3% have one here.

SMILES	NTR1 agonist	A1 inh	VLA-4 inh	B2AR ag	GRK2 aptamer HTS	GRK2 inh confirm	Aptamer quench SP	others
CCCCCOc1ccc(/C=N/NC(=O)c2nnn(-c3nonc3N)c2CN2CCCCCC2)cc1	11.8	-1.0	13.4	-8.8	55.0*	2.2	104.9
N#C/C(=C\c1ccc([N+](=O)[O-])o1)c1nc2ccccc2[nH]1	-4.1	0.8	i	nt	0.0	nt	nt
O=C(NCCc1cccs1)C1CC(c2ccccc2F)=NO1 (stereo unspecified)	-2.2	-1.8	-18.9	-0.5	2.0	nt	nt
Cc1cc2cc(CNC(=O)c3ccc(Br)o3)ccc2n1C	-0.8	0.3	-13.2	9.0	73.0*	7.5	80.1
CC1CC(C)CN(CCCNC(=O)c2ccc3nc(N4CCOCC4)sc3c2)C1 (stereo unspecified)	3.2	-0.1	5.3	-1.2	0.0	nt	nt
Cc1ccc2cccc(N=Cc3c(C)[nH]n(-c4ccccc4)c3=O)c2n1	nt	-0.1	-14.9	12.8	0.0	-6.8	98.1
COc1ccc(Cn2nnnc2C(c2ccccn2)N2CCN(c3cc(Cl)ccc3C)CC2)cc1 (stereo unspecified)	2.7	0.2	-7.5	7.7	0.0	nt	nt
O=C(O)c1ccccc1-c1c2cc(I)c(=O)c(I)c-2oc2c(I)c(O)c(I)cc12	-3.1	-0.4	8.1	-2.6	61.0*	80.1*	95.8	Aptamer quench 1=8.8
COC(OC)c1ccnc(-c2ccc(OC(=O)c3ccc(F)cc3)cc2)n1	1.1	0.6	2.0	4.7	59.0*	2.1	91.4
C=C[C@H]1[C@H](OC2OC(CO)C(O)C(O)C2O)OC=C(C(=O)OC)[C@H]1C[C@H]1CC(=O)C[C@H](CC(=O)CCc2ccc(O)cc2)O1 (stereo partly specified)	-0.2	-0.2	-20.6	nt	97.0*	3.1	96.7
Cc1cc(C)n(CC(=O)c2ccc(Br)cc2)c(=O)c1C#N	3.5	nt	5.9	0.5	71.0*	-6.8	102.1
O=C(NCc1ccc(Cl)cc1)c1cc(S(=O)(=O)N2CCCCC2)c[nH]1	1.3	-0.6	-25.3	-12.6	43.0*	2.2	96.3
CC(C)Oc1ccc(CNC(=O)c2ccc3nc(N4CCOCC4)sc3c2)cc1	3.2	0.1	4.3	-4.6	3.0	nt	nt
COc1ccccc1CNS(=O)(=O)c1ccc2[nH]cc(C(=O)O)c(=O)c2c1	-0.4	0.8	5.9	3.4	59.0*	55.6*	91.2	Aptamer quench 1=-46.9
Cc1ccc(S(=O)(=O)N2CCC(C(=O)Nc3ccc(N4CCOCC4)cc3)CC2)cc1C	1.1	nt	nt	3.4	nt	nt	nt
CC1CCC(C(C)C)C(OC(=O)Cn2c(-c3ccc(Br)cc3)[n+](C)c3ccccc32)C1 (stereo unspecified)	31.5	-0.3	2.2	14.7	0.0	nt	nt
O=C(Cn1cnc2scc(-c3cccc([N+](=O)[O-])c3)c2c1=O)NCc1ccco1	2.4	0.8	19.8	26.4	88.0*	7.2	94.4
Nc1ccc(Nc2ccc([N+](=O)[O-])cc2[N+](=O)[O-])cc1	3.9	-0.3	-9.3	-13.9	84.0*	1.7	92.4
COc1ccc(-c2cc(CNS(=O)(=O)c3ccc(F)cc3)on2)cc1	0.3	0.4	-6.8	-3.4	1.0	nt	nt
O=C(CNC(=O)c1cccc(OC(F)F)c1)OCc1cc(=O)n2cc(Br)ccc2n1	0.2	0.2	0.0	-15.9	5.0	nt	nt
Cc1ccc(S(=O)(=O)/N=C(\c2ccccc2)N(C)S(=O)(=O)c2ccc(C)cc2)cc1	-1.3	-0.2	1.8	-10.2	66.0*	-3.4	96.3
CCCN1CCc2c(sc(NC(=O)CCS(=O)(=O)c3ccccc3)c2C(N)=O)C1	0.6	0.2	-12.2	8.2	1.0	nt	nt
Cc1ccc2c(c1)n([O-])c1c([n+]2=O)CCCC1	-3.3	-0.4	-3.0	6.9	52.0*	-5.0	103.0
Cc1ccc(NC2=C(Cl)C(=O)OC2OC(C)C)cc1 (stereo unspecified)	3.0	-0.1	4.6	0.1	47.0*	0.3	97.0
O=C(c1ccc(Cl)c(S(=O)(=O)N2CCc3ccccc3C2)c1)N1CCN(c2ccccc2)CC1	3.5	0.0	0.0	4.1	0.0	-0.1	102.2
SMILES	NTR1 agonist	A1 inh	VLA-4 inh	B2AR ag	GRK2 aptamer HTS	GRK2 inh confirm	Aptamer quench SP	others
CCc1cccc(C)c1N=Cc1c(O)c2ccccc2oc1=O	7.2	0.1	21.2	-7.0	0.0	nt	nt
COc1ccc(C(C(=O)NC2CCCC2)N(C(=O)c2snc(-c3ccc(F)cc3)c2N)c2ccc(F)cc2)cc1 (stereo unspecified)	1.1	-0.8	-16.2	4.8	72.0*	7.7	102.9
CN1C/C(=C/c2ccsc2)C(=O)/C(=C/c2ccsc2)C1	-0.8	-0.4	3.9	7.5	63.0*	-0.1	95.8
COc1ccc(N2C(=NC(=O)C3CCCCC3)SC3CS(=O)(=O)CC32)cc1OC (stereo unspecified)	-0.5	0.2	6.1	-2.0	3.0	nt	nt
CS(=O)(=O)Oc1ccc2c(c1)O/C(=C\C=C\c1ccccc1)C2=O	1.0	-1.1	-14.8	1.3	49.0*	-4.8	96.7
COc1cc2cc(CCOC(=O)N3CCCCC3)oc(=O)c2cc1OC	-0.4	-1.2	1.5	-4.3	42.0*	-1.7	97.5
COc1ccc(OC)c(/C=N/N(CCC#N)C2=NS(=O)(=O)c3ccccc32)c1	1.3	0.0	2.4	7.3	0.0	nt	nt
NC(N)=N/N=C/c1ccccc1	-1.6	-0.5	5.2	-13.5	2.0	nt	nt
CC(C)CCn1c(COc2ccccc2)n[nH]c1=S	1.0	-1.1	-4.2	-8.2	53.0*	-7.7	106.1
CCC/C(C#Cc1ccsc1)=C1/c2ccccc2C(=O)N1c1ccccc1	8.5	-0.4	-2.9	-4.4	0.0	nt	nt
COc1cc(NC(=O)c2cc(C)no2)cc(OC)c1OC	0.9	-0.8	37.2	-4.9	0.0	nt	nt
CC(=O)N1c2ccc(S(=O)(=O)NCCC(=O)NCCc3cccc(C)c3)cc2CC1C (stereo unspecified)	1.5	0.2	6.1	-5.7	77.0*	-3.9	98.9
Fc1ccc(C2=Nc3cccc4cccc(c34)N2)cc1	-0.6	-0.1	4.2	7.6	0.0	nt	nt
O=C(O)c1ccc(OC(F)(F)C(F)C(F)(F)F)cc1 (stereo unspecified)	-0.5	-0.1	3.1	7.2	76.0*	2.9	98.5
O=C(Cc1cccc(NC(=O)C2CCN(C(=O)C3CCCCC3)CC2)c1)Nc1cccc(C(=O)N2CCCCC2)c1	nt	nt	nt	-7.7	nt	nt	nt
CCOCCCn1c(=N)c(C(=O)NCc2ccc3c(c2)OCO3)cc2c(=O)n3ccccc3nc21	9.7	nt	nt	nt	nt	nt	nt
CN(C(=O)c1ccccc1C(=O)OCC(=O)c1ccccc1)c1ccccc1	-2.4	0.8	-41.1	-4.8	75.0*	-17.7	97.7
Cc1ccc(C(=O)Nc2cccc(-c3ccc(N4CCOCC4)nn3)c2)cc1C	4.7	0.9	-13.1	20.1	0.0	-0.4	96.2
